The source of these data is PubChem BioAssay AID1085 (Emory University Molecular Libraries Screening Center, 2008).

The campaign covered roughly 220,000 compounds. About 930 (0.42%) were called active. Shown is part of a subset that was picked to be rich in actives. A number with no mark means an inactive call. No stated cut-off is given here; in the data, active means inhibition above about 50%; inactive means the rest.

In the assay the target is Glycoprotein 42 (Epstein-Barr virus (strain AG876)) (UniProt Q1HVG2). The assay is described as follows: EBV glycoprotein 42 binding blockers – biochemical, uHTS, fluorescence polarization, primary screen (AID 1085). The note with it: Fluorescence polarization binding assay, mP read-out; active compounds read high; tested at 21.74 µM.
Glycoprotein 42 (Epstein-Barr virus (strain AG876)), sequence (Q1HVG2 whole entry, looked up): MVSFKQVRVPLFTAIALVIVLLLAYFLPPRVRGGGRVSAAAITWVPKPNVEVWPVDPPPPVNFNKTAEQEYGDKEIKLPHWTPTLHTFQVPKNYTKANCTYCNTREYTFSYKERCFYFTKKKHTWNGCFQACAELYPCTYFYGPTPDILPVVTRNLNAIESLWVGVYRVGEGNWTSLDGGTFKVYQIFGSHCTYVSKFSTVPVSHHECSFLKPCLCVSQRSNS
Turning to `Cc1ccc(S(=O)(=O)Nc2nc3ccccc3nc2N2CCc3ccccc3C2)cc1`, the inhibition (commonly the drop in the measured response relative to a control, in per cent) is 8.67%.

Take `CCN(CC(=O)Nc1ccc(S(=O)(=O)N2CCCC2)cc1)CC(=O)Nc1cccc(OC)c1`: the inhibition was -7.32%.

On to `CCOc1ccc(/C=C(/NC(=O)c2ccccc2)C(=O)NCCC(=O)O)cc1`, for which the inhibition is 8.99%.

As to `O=c1c2cc3c(=O)n(CC4CCCO4)c(=O)c3cc2c(=O)n1CC1CCCO1` (centres undefined), the inhibition is -9.61%.

For the compound `NC(=O)c1sc2nc3c(c(-c4ccccc4)c2c1N)CCC3`, the inhibition was 68.4% (active).

For `Cc1cccc(N=Nc2c(C)[nH]n(-c3ccccc3)c2=O)c1`, the inhibition was 4.36%.

As for `O=C(c1[nH]ncc1-c1ccc(Cl)cc1)C1CO1` (centres undefined), the inhibition was -0.17%.

On to `Cn1c(=O)c(=O)n(C)c2cc(S(=O)(=O)NCCN3CCN(c4ccccc4F)CC3)ccc21`, for which the inhibition is -5.54%.

For the compound `COCCNC(=O)Nc1ccc2nc(-c3ccco3)c(-c3ccco3)nc2c1`, the inhibition was 52.7% (active).

As for `COc1ccc(-c2ccc(CNCCCN3CCOCC3)o2)cc1Cl`, the inhibition is -7.89%.

For the compound `O=C(COC(=O)/C=C/c1ccc(S(=O)(=O)N2CCCCCC2)cc1)NCc1ccccc1Cl`, the inhibition is -7.1%.

For the compound `CCOC(=O)c1ccc[n+](CC(=O)Nc2ccccc2OC(F)F)c1`, the inhibition was -15.4%.

As to `CCN(CC)C(=O)Oc1ccc(Br)cc1C(=O)Nc1ccc(F)c(Cl)c1`, the inhibition was -10.6%.

Regarding `Cc1cccc(OCCNC(=S)NC(=O)c2cccnc2)c1`, the inhibition is -11%.

Consider `CCCCCCCCc1c(O)nc(-n2[nH]c(C)c(CCO)c2=O)[nH]c1=O`, for which the inhibition was -21.7%.

For `O=S(=O)(c1cccc(C(F)(F)F)c1)N1CCN(c2cnccn2)CC1`, the inhibition was -12.8%.

Turning to `Cc1cccc(N=Nc2c(O)[nH]c3ccc(F)cc23)c1`, the inhibition was 51.7% (active).

As to `Cc1c(C(=O)N2CCCc3ccccc32)sc2nc(-c3ccccc3)cn12`, the inhibition was -4.31%.

Take `CCOC(=O)c1c(NC(=O)CNC2CCCc3ccccc32)sc(C(N)=O)c1C` (centres undefined): the inhibition is -9.07%.

With `CC[N+]1(CC)CC2=Cc3ccccc3CC2C1` (centres undefined), the inhibition is -0.55%.

Take `COc1ccccc1NC(=O)CCSc1nnc(-c2ccc(O)cc2)o1`: the inhibition was 16.2%.

With `COC(=O)C[n+]1cccc2ccccc21`, the inhibition was 128% (active).

On to `CN(C)c1ccc(NC(=S)N(CCc2ccccc2)C2CC(=O)N(c3c(Cl)cccc3Cl)C2=O)cc1` (centres undefined), for which the inhibition is -7.96%.

In the case of `C/C=C\C=C\C(=O)N1CC2(CC(c3cccc(NC(=O)/C(C)=C\C)c3)=NO2)C[C@H]1C(N)=O` (some centres undefined), the inhibition is -17.9%.

Regarding `O=C(Nc1ccc2sc3ccccc3c(=O)c2c1)c1ccccc1Cl`, the inhibition was -5.22%.

`O=C(NCc1ccccn1)c1ccc2nc(-c3ccco3)c(-c3ccco3)nc2c1`: the inhibition is 33.5%.

As to `COc1ccc(-c2nn(C)c(=O)c3ccccc23)cc1CNC(=O)C1CCCCC1`, the inhibition is -11.8%.

For `CCOC(=O)N1CCN(Cc2nc(Cc3cccc(C(F)(F)F)c3)no2)CC1`, the inhibition was 5.02%.

Regarding `O=C(Nc1ccc2c(c1)OCCO2)c1ccoc1`, the inhibition was -10.9%.

As to `CCOC(=O)C(C)n1nc(-c2ccccc2)c2ccccc2c1=O` (centres undefined), the inhibition was -6.93%.

Regarding `CCCN1CC=C2C(C#N)=C(N)C(C#N)(C#N)C(c3cc(OC)ccc3OC)C2C1` (centres undefined), the inhibition was 36.5%.

For the compound `COc1ccc(C2CC(c3ccc(C)cc3)Nc3nc(N)nn32)cc1` (centres undefined), the inhibition was -6.12%.

In the case of `CCOC(=O)c1cc2n(c1N)-c1ccccc1C2=O`, the inhibition is 157% (active).

For the compound `COc1ccc(N2CCN(C(=O)/C(C#N)=C/c3ccccc3)CC2)cc1`, the inhibition is -19%.

Take `CCOCCCN(C(=O)Cn1nnc(-c2ccc(OC)c(OC)c2)n1)C(CC)C(=O)NC1CCCC1` (centres undefined): the inhibition is 2.09%.

On to `CN(CCN1CCOCC1)Cc1nc(-c2ccc3c(c2)OCO3)no1`, for which the inhibition was -2.97%.

In the case of `Cc1cnc(C(=O)OCC(=O)NCCCc2ccccc2)cn1`, the inhibition was -8.79%.

For the compound `CCOc1ccc(N2CC(C(=O)N/N=C/c3sccc3C)CC2=O)cc1` (centres undefined), the inhibition is -24%.

On to `COc1cccc(C(=O)Nc2ccc(N3CCCC3)cc2)c1`, for which the inhibition is -3.03%.

As for `COc1ccccc1OCC(=O)OCn1c(SC)nnc(C)c1=O`, the inhibition is -6.57%.

Take `O=C(Nc1nnc(Cc2ccc(Cl)cc2)s1)c1ccncc1`: the inhibition was 0.5%.

For the compound `COc1ccc(-c2nc(CS(=O)CC(=O)NCc3cccnc3)c(C)o2)cc1OC` (centres undefined), the inhibition is -12.1%.

For `Nc1[nH]c(=S)nc2nc(-c3ccccc3)c(-c3ccccc3)nc12`, the inhibition was -1.95%.

As for `[O-][N+]12CCCCC1CCCC2CO` (centres undefined), the inhibition was -12%.

For the compound `Cc1cccc(NC(=O)c2sc3nc4c(c(-c5ccco5)c3c2N)CCC4)c1`, the inhibition is -22.7%.

Consider `COC(=O)c1sccc1NN1C(=O)c2ccccc2C1=O`, for which the inhibition is -6.24%.

Regarding `COC(=O)c1sc(=S)n(-c2ccccc2)c1N`, the inhibition was -22.9%.

On to `Cn1cc(CN2CCCC(CO)C2)c(-c2ccc(Oc3ccccc3)cc2)n1` (centres undefined), for which the inhibition is -12.6%.

For the compound `CCN(CC)c1ccc2oc(=O)c(C)nc2c1`, the inhibition is 51.1% (active).

For the compound `COc1ccc(NC(=O)Nc2ccc3nsnc3c2)cc1`, the inhibition was -9.53%.

For `CCOc1cc(/C=C(\C#N)c2nc(-c3cccs3)c(NC(C)=O)s2)ccc1O`, the inhibition was 93.2% (active).

Consider `CCOC(=O)/C(C#N)=C/c1ccc(N2CCN(Cc3ccccc3)CC2)cc1`, for which the inhibition was 128% (active).

Turning to `CSc1cc(C)n(-c2ccccc2C)c(=S)c1C(C)=O`, the inhibition is -23.5%.

As to `COC(=O)Cn1nc(-c2ccccc2)c2cc(Cl)ccc21`, the inhibition was -7.25%.

Take `CCOc1cccc(=O)c2c(C)n(CC3CCCO3)c(C)c12` (centres undefined): the inhibition was 14.8%.

For `COC(=O)CCSc1cc([N+](=O)[O-])cc2c1c(C1OCCS1)nn2-c1ccccc1` (centres undefined), the inhibition is 24.1%.

For the compound `COc1ccc(C2=CC(c3cccc(OC)c3)n3nnnc3N2)cc1` (centres undefined), the inhibition is -13.3%.

Turning to `CC(=O)Nc1ccc(S(=O)(=O)N2CCN(C(=O)c3ccccc3F)CC2)cc1`, the inhibition was -7.73%.

For the compound `Brc1ccc(C2=CC(c3ccco3)n3ncnc3N2)cc1` (centres undefined), the inhibition is 105% (active).
